Compound activity from PubChem.
Hits are enriched below; roughly 1.1% of the tested compounds scored in any of these assays.
GLS inh: blocks human kidney-isoform glutaminase activity. O94925. GLS enzymatic activity, qHTS titration. Potency, µM (top dose mostly 45.5 µM), hits mostly inhibitors. hit rate 0.21% among 410,000
Target sequence (O94925 whole entry, looked up, canonical isoform): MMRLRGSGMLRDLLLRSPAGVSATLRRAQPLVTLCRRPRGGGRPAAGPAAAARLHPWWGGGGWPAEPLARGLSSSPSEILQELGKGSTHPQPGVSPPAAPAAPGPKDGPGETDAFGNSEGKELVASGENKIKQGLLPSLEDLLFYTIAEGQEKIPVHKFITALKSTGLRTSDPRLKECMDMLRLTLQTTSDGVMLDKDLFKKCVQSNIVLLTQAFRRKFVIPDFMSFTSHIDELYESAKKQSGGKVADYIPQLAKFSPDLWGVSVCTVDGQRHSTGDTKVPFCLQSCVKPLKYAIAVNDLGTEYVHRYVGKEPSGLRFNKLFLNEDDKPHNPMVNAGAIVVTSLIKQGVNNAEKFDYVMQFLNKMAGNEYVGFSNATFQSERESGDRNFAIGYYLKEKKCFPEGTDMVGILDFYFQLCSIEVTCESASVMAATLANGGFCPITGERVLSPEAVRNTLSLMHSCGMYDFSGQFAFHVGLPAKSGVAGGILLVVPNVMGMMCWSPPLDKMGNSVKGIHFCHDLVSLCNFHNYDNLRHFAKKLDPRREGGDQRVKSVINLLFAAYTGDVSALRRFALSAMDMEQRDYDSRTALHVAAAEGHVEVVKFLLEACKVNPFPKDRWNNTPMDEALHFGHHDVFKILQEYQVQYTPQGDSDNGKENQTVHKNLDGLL
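hKGA in 45 mM KH2PO4 (pH 8.2), 0.02% Tween-20 with compound, then 1mM L-Glutamine (stock as added) plus glutamate oxidase/HRP/Amplex red coupling mix. Fluorescence read initially and after 30 min at RT; signal change reflects glutamate formation.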
Pin1 inhibitor: inhibitors of human Pin1; Q13526; Pin1 FP peptide displacement, HiFluor488, 10 min; Potency, µM (doses to about 115 µM), actives largely listed as inhibitors; hit rate 0.009% among 390,000; AID 504891; active = well fitted inhibition curve with a large enough effect in the polarisation, with a control signal flat, not every such curve was filed as active; inconclusive = small, poorly fitted or top-dose-only effect, or effect the other way, or a change in a side signal; inactive = no such curve, though single readings can be large or run the other way; the % refers to the polarisation
Tb PGK inh: inhibitors of T. brucei phosphoglycerate kinase; P07378; PGK/GAPDH coupled, Kinase-Glo luminescence, 60 min; Potency, µM (series often up to 57.5 µM), usual class: inhibitors; hit rate 0.043% among 380,000; AID 602233; note: nearly all actives have a fitted effect of over 60% in size
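Luminescent ATP detection (Kinase-Glo Plus) follows a 60-minute room-temperature incubation, with wells lacking PGK as controls. Buffer: 100 mM TEA (pH 7.6), 5 mM MgCl2, 0.01% Tween-20. Coupling enzyme GAPDH (100 nM final) supplies unstable 1,3-BPG in-well.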
VDR inhibitor: vitamin D3 receptor (human) inhibition; hit rate 0.93% among 400,000; Potency, µM, actives largely listed as inhibitors; VDR-SRC2-3 peptide fluorescence polarization, 2 h
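Two reagent solutions held at 4 deg C in the dark were dispensed, compounds pinned at 23 nl, and the mixture incubated 2 h at room temperature. Read-out: fluorescence polarization of VDR–SRC2-3 peptide binding.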
Tb PFK block: T. brucei PFK enzyme inhibition; AID 485367; hit rate 0.17% among 330,000; Potency, µM (highest dose often 57.5 µM), hits mostly inhibitors; T. brucei PFK, ADP-Glo luminescence; note: nearly all actives have a fitted effect of over 60% in size
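Luminescent ADP detection (ADP-Glo, two-step: ATP depletion then ADP-to-ATP conversion for luciferase) reported PFK activity after 45 min room-temperature reaction of 1.25 nM enzyme with 0.5 mM F6P and 0.1 mM ATP at pH 8.0.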
Numbers stand for hits; - = inactive; ? = inconclusive; . = no result shown; ! = a repeat was not active; [ ] = remark or other dose. Unless noted, calls come from the whole dose curve; as a rule, active = well fitted curve in the direction sought with a large enough effect; inconclusive = small, poorly fitted or top-dose-only effect, or another doubt; inactive = no such curve, though single readings can be large; an effect the other way counts as inactive or inconclusive.

SMILES | GLS inh | Pin1 inhibitor | Tb PGK inh | VDR inhibitor | Tb PFK block
C=C1CCC(=O)C(C)CCC2C1CC2(C)C (stereo unspecified) | . | . | . | - | .
CCOC(=O)c1c(NC(=O)c2cc(-c3ccc(Br)cc3)on2)sc(C)c1C | - | - | - | 79µM | .
Oc1ccc(NCc2ccc(OCc3ccccc3)cc2)cc1 | 11µM! | ? | - | 89µM | -
Cc1ccc(C2CC(=O)N3CN(Cc4ccco4)CSC3=C2C#N)cc1 (stereo unspecified) | - | - | - | ? | -
O=C(c1ccccc1)C(CN1CCCCC1)c1ccccc1 (stereo unspecified) | - | - | - | 25µM | .
COc1ccc(NC(=O)c2cc3c(COC(C)=O)cnc(C)c3oc2=Nc2cccc(C(=O)O)c2)c(OC)c1 | 10µM | ? | - | - | -
N#C/C(=C/c1ccc([N+](=O)[O-])cc1)C(N)=O | - | - | - | 79µM | -
CCCCOc1cccc(C(=O)N(Cc2cccs2)c2ccc(OC)cc2)c1 | - | - | . | - | .
Cc1ccc(O)c(Nc2c3ccccc3nc3ccccc23)c1 | 8.9µM | - | - | - | -
Cc1nc2c3ccccc3nc(NNC(=O)CCC(=O)NCCC(C)C)n2n1 | ? | - | - | - | -
CCCSC1=N/C(=C\c2ccc([N+](=O)[O-])o2)C(=O)S1 | - | . | ? | 79.4µM | -
COc1cc2c(cc1O)CCN[C@@]21CS[C@H]2c3c(OC(C)=O)c(C)c4c(c3C(COC1=O)N1C2C2c3c(cc(C)c(OC)c3O)CC([C@@H]1O)N2C)OCO4 (stereo partly specified) | 22.4µM | . | . | ? | .
Cc1ccc(Cl)cc1-n1ncc2c(NCCC3=CCCCC3)ncnc21 | - | - | - | - | .
CC(=O)c1ccc(OCCCC(=O)n2nnc3ccccc32)cc1 | - | - | - | ? | -
O=S(=O)(O)c1cccc2c(N=Nc3ccc(O)c4ncccc34)cccc12 | 8.91µM | . | ? | - | ?
CN(C)c1ccc(NC(N)=S)cc1 | 14µM | - | - | - | -
CC(C)[C@@H](CC(=O)N[C@@H]1CCCC[C@H]1C(=O)N[C@H](CC(=O)N[C@@H](CCC(=O)O)CC(=O)O)Cc1ccccc1)NC(=O)C[C@H](CO)NC(=O)[C@@H]1CNCC[C@H]1N | . | . | . | - | .
CC(C)C[C@H](NC(=O)[C@H](CCCCN)NC(=O)[C@H](CCCNC(=N)N)NC(=O)[C@H](C)NC(=O)[C@H](CO)NC(=O)[C@H](CCCCN)NC(=O)[C@H](CCCNC(=N)N)NC(=O)[C@H](C)NC(=O)CNC(=O)[C@@H](NC(=O)[C@H](Cc1ccccc1)NC(=O)CNC(=O)CNC(=O)[C@@H](N)Cc1ccccc1)[C@@H](C)O)C(=O)N[C@@H](C)C(=O)N[C@@H](CC(N)=O)C(=O)N[C@@H](CCC(N)=O)C(=O)O | . | . | . | - | .
COc1ccc(CN2C(=O)/C(=C/c3ccncc3)SC2=S)cc1 | - | - | - | 50.1µM | -
CO[C@H]1C([C@@]2(C)O[C@@H]2CC=C(C)C)[C@]2(CC[C@H]1OC(=O)/C=C/C=C/C=C/C=C/C(=O)O)CO2 (stereo partly specified) | . | . | . | 35.5µM | .
Cc1c(C(=O)N(C)C)sc2nc(-c3ccccn3)[nH]c(=O)c12 | - | - | - | - | -
CC(=O)c1ccc(OCc2cn(CC(=O)c3ccc(O)cc3)nn2)c(C)c1 | - | . | - | . | .
COC(=S)N/C(=N\S(=O)(=O)c1ccc(Cl)cc1)c1ccccc1 | - | - | - | 89µM | -
CCOc1ccc(NC(=O)c2cc(C3CC3)nc3c2cnn3C(C)C)cc1OC | - | - | - | - | -
Cc1ccc(NC(=S)NNC(=S)NCc2ccccc2)cc1 | - | - | - | 50.1µM | -
SMILES | GLS inh | Pin1 inhibitor | Tb PGK inh | VDR inhibitor | Tb PFK block
CC1=NOC(=O)/C1=C/c1ccc2c(c1)OCO2 | - | - | - | 31.6µM | -
CC(C)OC(=O)c1cn(-c2ccccc2)nc1-c1ccco1 | - | - | - | 79µM | ?
Clc1ccc(-c2csc(NNC3=NCCCCC3)n2)cc1 | - | - | - | 50µM | -
COc1cc(NC(=O)Cn2c(=O)n(-c3ccccc3)c(=O)c3c4c(sc32)CCCC4)cc(OC)c1 | - | - | - | - | .
CCOC(=O)[C@]12CCCC=C1N(Cc1ccco1)C(=O)[C@H](CC(=O)NCC1CCCCC1)C2 | - | . | . | . | .
Cc1cccc(NS(=O)(=O)c2ccc3c(c2)NC(=O)CO3)c1C | - | - | - | - | -
O=C(O)c1cc2nccc(-c3ccco3)n2n1 | 11µM | . | ? | - | -
NS(=O)(=O)c1ccc(CCNc2nn3c(-c4cccc(OC(F)(F)F)c4)cnc3s2)cc1 | - | . | . | . | .
O=C1c2cccc(-c3ccc(C(F)(F)F)cc3)c2C2CC=CCN12 (stereo unspecified) | - | . | . | . | .
COc1ccc2c(c1)OC/C(=C/c1cccs1)C2=O | - | - | - | - | -
C[C@@]12CCC=C[C@H]1[C@H](c1ccccc1Br)N(Cc1ccccc1)C2=O | - | - | - | 50µM! | -
Cc1ccc(Cl)cc1N(C)C(=O)c1cc2ccc3cccnc3c2[nH]1 | - | - | - | - | .
O=C(NNc1ccccc1[N+](=O)[O-])Nc1cccc(Cl)c1 | - | - | - | 79µM | ?
CCOC(=O)c1c(NC(=S)NCC2CCCO2)sc(C)c1C (stereo unspecified) | ? | - | - | 89µM | -
O=C(NNc1ccccc1)Nc1cc(Cl)ccc1Cl | - | - | - | 40µM | .
COc1ccc(N=C2C(=S)N(c3ccc(OC)cc3)C(=NS(=O)(=O)c3ccccc3)N2c2ccccc2)cc1 | - | - | - | ? | .
COc1ccc(NC(=O)C(C)N2Cc3ccccc3C2=O)cc1OC (stereo unspecified) | - | - | - | - | .
COc1ccc(OC)c(C2=Nn3c(nnc3-c3ccc(OC)c(OC)c3)SC2)c1 | . | - | . | . | .
NC(=O)c1c(N)sc2c1CCC2 | - | - | - | - | -
Cc1cc2c(s1)c1cnn(CC(=O)N3CCOCC3)c(=O)c1n2C | . | ? | . | - | .
Cc1ccc(C(=O)Nc2nc3ccccc3c(=O)s2)cc1 | - | - | -[11.5 µM] | ? | -
CCCNC(=O)N1CCCN(S(=O)(=O)c2ccc3c(ccn3CC)c2)CC1 | - | - | - | - | .
CCc1cc2ccc(C)cc2nc1SCC(=O)N1CCN(C(=O)c2ccco2)CC1 | - | - | - | 79µM | -
O=C(Nc1nc(=O)[nH]s1)c1ccccc1 | - | - | - | - | -
O=c1oc2ccccc2c2oc3cc(O)c(O)cc3c12 | 2.8µM | ? | - | - | -
SMILES | GLS inh | Pin1 inhibitor | Tb PGK inh | VDR inhibitor | Tb PFK block
NS(=O)(=O)c1ccc(CCNC(=O)c2ccc(OCC3CCCO3)cc2)cc1 (stereo unspecified) | - | - | - | - | -
Cc1cn2c(=O)c(S(=O)(=O)Nc3ccc(OC(F)(F)F)cc3)c(C)nc2s1 | - | - | - | - | .
Clc1ccc(C2=Nn3c(Cn4nnc5ccccc54)nnc3SC2)cc1 | - | - | - | 79.4µM | -
CCOc1nc2cccc(C(=O)OC(C)OC(=O)OC3CCCCC3)c2n1Cc1ccc(-c2ccccc2-c2nn[nH]n2)cc1 (stereo unspecified) | . | . | . | 45µM | .
CC(C)=CCCC1(C)C=Cc2c(O)c3c(c(CC=C(C)C)c2O1)OC12C(=CCCC1C(C)(C)O[C@@]2(C/C=C(\C)C(=O)O)C(=O)O)C3=O (stereo partly specified) | . | . | . | 44.7µM | .
O=C(O)CCCCCCCCCCCNC(=O)NC12CC3CC(CC(C3)C1)C2 | - | - | - | - | -
CC(C)C[C@@H](CNCC(=O)[C@H](Cc1c[nH]c2ccccc12)NC(=O)c1[nH]cnc1C(=O)N[C@H](CN)CC(C)C)NC(=O)c1nc[nH]c1C(=O)N[C@@H](CC(=O)O)C(=O)O | 8.9µM | ? | - | - | .
Cn1c(/N=C/c2c(O)ccc3ccccc23)nc2ccccc21 | ? | - | - | 35µM | -
Cc1cc(=O)n(CC(=O)Nc2ccc([N+](=O)[O-])cc2)c(-n2nc(C)cc2C)n1 | - | - | - | - | .
Clc1ccccc1-c1nc(-n2ccnc2)c2ccccc2n1 | . | . | . | 56µM | .
O=S(=O)(c1ccc(=S)[nH]c1)N1CCN(Cc2ccccc2)CC1 | ? | - | - | 79.4µM | -
Cc1cccc(C(=O)NC(=O)Nc2ccc(-c3cc(C(F)(F)F)nn3-c3ccccc3)cc2)c1 | - | - | - | - | .
